# Assay results as given in PubChem BioAssay (NCATS).
# Results filed as inconclusive are left out. Unmarked numbers belong to inactive results. Activity calls are given as the source filed them. Calls come from the whole dose curve; as a rule, active = well fitted cell-killing curve with a large enough effect; inconclusive = small, poorly fitted or top-dose-only effect, or effect the other way; inactive = flat fitted curve, though single readings scatter.
# System: CASKI
# Test: Primary qHTS to identify gynecologic anti-cancer compounds using libraries of approved drugs and bioactive compounds (AID 1345084); note: nearly all actives have a fitted effect of over 55% in size
# Conditions: Gynecologic cancer cell panel viability, ATPlite luminescence, 48 h; series mostly up to 57.5 µM; activity change, negative = cytotoxicity: at the top concentration
# Outline: (§1)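 Measured: luminescence after ATPlite addition (15 min, RT). Exposure: 48 h, 37 C, 5% CO2.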
# % is set by controls: 0 for no effect and ±100 for the full control effect; potency is the fitted concentration of half-maximal effect.
Structure (SMILES),"activity change, negative = cytotoxicity",Potency
O=C(NNc1ccccc1)c1ccncc1,-1.52%,–
COc1cc(O)c(C(=O)CCc2ccc(O)cc2)c(O[C@@H]2O[C@H](CO)[C@@H](O)[C@H](O)[C@H]2O)c1,-15.9% [at 25.3 µM],–
COc1ccc(Cl)cc1[C@@]1(F)C(=O)Nc2cc(C(F)(F)F)ccc21,-26.2%,–
CN(CCCNC(=O)c1ccc2nc3c(c(Cl)c2c1)CCCC3)Cc1ccccc1,-1.83%,–
O=C(NCc1ccc(Oc2ccccc2)cc1)c1nc(-c2cc(Br)c(O)c(Br)c2)no1,26.3%,–
O=C(Nc1ccc(F)cc1)N1CCc2ccccc2C1c1ccc(C(F)(F)F)cc1 (stereo not given),-13.2%,–
CC(C)(C)c1ccc(-c2nc3ccccc3[nH]2)cc1,–,1.12 µM (active)
C=C(C)C(=O)OC1[C@@H]2C(=C)C(=O)O[C@@H]2C[C@@H](C)[C@@H]2C=CC(=O)[C@@]12C (stereo not given in full),8.84% [at 38.5 µM],–
CC1CCC2C(=CCC(O)C2(C)C)C1(C)Cc1c(O)cc(CO)c(C=O)c1O (stereo not given),-2.99% [at 38.5 µM],–
CC1(C)CC23[C@@H]4CC(=O)[C@@H]2COC(=O)[C@@H]3CC[C@H]41,0.941%,–
CN1CCN(C(=O)c2ccc(Nc3nccc(-c4cccs4)n3)cc2Cl)CC1,-2.94%,–
Cn1cnc(-c2nccc3c(=O)[nH]c(OCCCC(F)(F)F)nc23)c1,-3.97%,–
CC(C)[C@@H](C)/C=C/[C@@H](C)[C@H]1CC[C@H]2C3=CC=C4C[C@@H](O)CC[C@]4(C)C3=CC[C@]12C,6.82%,–
OCC(Cc1ccccc1)Nc1nc(Oc2ccc3c(c2)CCC3)nc2c1ncn2Cc1ccc(-c2ccccc2)cc1 (stereo not given),-5.43%,–
Cc1[nH]c(/C=C2\C(=O)Nc3ccc(F)cc32)c(C)c1C(=O)NC[C@H](O)CN1CCOCC1,-7.48%,–
Cc1ccc(C2(COC(=O)C(C)C)CO2)c(OC(=O)C(C)C)c1 (stereo not given),-12.6% [at 38.5 µM],–
CCC(C)n1cc(C)c2c(C(=O)NCc3c(C)cc(C)[nH]c3=O)cc(-c3ccc(N4CCNCC4)nc3)cc21 (stereo not given),-5.14%,–
Cn1nccc1Nc1nccc(-c2ccn([C@H](CO)c3ccc(Cl)c(F)c3)c(=O)c2)n1,3.41%,–
COc1cc2ncnc(Oc3cccc(NC(=O)Nc4cc(C(C)(C)C(F)(F)F)on4)c3)c2cc1OC,-5.18%,–
Nc1ncnc2c1ncn2[C@@H]1O[C@H](CO)C[C@H]1O,-35.2%,–
O=[N+]([O-])c1ccc(-[n+]2nc(-c3ccccc3)nn2-c2ccc(I)cc2)cc1,-11.4%,–
O=C(NC(NC(=S)Nc1ccc(F)c([N+](=O)[O-])c1)C(Cl)(Cl)Cl)C(c1ccccc1)c1ccccc1 (stereo not given),-4.56% [at 25.3 µM],–
Cc1ccc(C(=O)N2CCN(c3ccc([N+](=O)[O-])cc3)CC2)cc1Cl,9.08%,–
C=C1/C(=C/C=C2\CCC[C@]3(C)[C@@H]([C@H](C)/C=C/C(=O)C4CC4)CC[C@@H]23)C[C@@H](O)C[C@@H]1O,-2.52%,–

# System: Es-2
# Test: as above
# Conditions: Gynecologic cancer cell panel viability, ATPlite luminescence, 48 h; series mostly up to 57.5 µM; activity change, negative = cytotoxicity: at the top concentration
# Outline: as §1
Structure (SMILES),Potency,"activity change, negative = cytotoxicity"
CCCCn1ccc(N2CCC(c3ccccc3)CC2)c(Cl)c1=O,28.2 µM (active),–
COc1ccccc1NC(=O)Nc1ccc2ccccc2c1,–,-16.7%
CCOC(=O)c1cnn(-c2ccc(NC(=O)C(Cl)=C(Cl)Cl)cc2)c1C(F)(F)F,–,-2.92%
COc1ccc(Cl)cc1[C@@]1(F)C(=O)Nc2cc(C(F)(F)F)ccc21,–,-4.43%
CN(CCCNC(=O)c1ccc2nc3c(c(Cl)c2c1)CCCC3)Cc1ccccc1,–,0.0354%
O=C(NCc1ccc(Oc2ccccc2)cc1)c1nc(-c2cc(Br)c(O)c(Br)c2)no1,–,-0.379%
CCN(CC)c1ccc(C(=C2C=CC(=[N+](CC)CC)C=C2)c2cc(S(=O)(=O)O)ccc2S(=O)(=O)[O-])cc1,28.2 µM (active),–
O=C(Nc1ccc(F)cc1)N1CCc2ccccc2C1c1ccc(C(F)(F)F)cc1 (stereo not given),–,4.19%
CC(C)(C)c1ccc(-c2nc3ccccc3[nH]2)cc1,1.58 µM (active),–
C=C(C)C(=O)OC1[C@@H]2C(=C)C(=O)O[C@@H]2C[C@@H](C)[C@@H]2C=CC(=O)[C@@]12C (stereo not given in full),–,-25.1% [at 38.5 µM]
CC1CCC2C(=CCC(O)C2(C)C)C1(C)Cc1c(O)cc(CO)c(C=O)c1O (stereo not given),–,-3.09% [at 38.5 µM]
CC1(C)CC23[C@@H]4CC(=O)[C@@H]2COC(=O)[C@@H]3CC[C@H]41,–,-21.6%
CCN1CCN(Cc2ccc(-c3cc4c(NC(C)c5ccccc5)ncnc4[nH]3)cc2)CC1 (stereo not given),–,-5.32%
CN1CCN(C(=O)c2ccc(Nc3nccc(-c4cccs4)n3)cc2Cl)CC1,–,4.6%
CC(C)[C@@H](C)/C=C/[C@@H](C)[C@H]1CC[C@H]2C3=CC=C4C[C@@H](O)CC[C@]4(C)C3=CC[C@]12C,–,3.34%
CCN(CCCOc1ccc2c(Nc3cc(CC(=O)Nc4cccc(F)c4)[nH]n3)ncnc2c1)CCOP(=O)(O)O,–,-5.92%
O=C1c2c(O[C@@H]3O[C@H](CO)[C@@H](O)[C@H](O)[C@H]3O)cc(O)cc2OC1(O)Cc1ccc(O)cc1 (stereo not given in full),–,-17.9% [at 25.3 µM]
CCCCn1c(-c2ccccc2)nc(-c2ccccc2)c1CN(Cc1ccc2c(c1)OCO2)Cc1ccc2c(c1)OCO2,–,-0.161%
Cc1ccc(C2(COC(=O)C(C)C)CO2)c(OC(=O)C(C)C)c1 (stereo not given),–,-4.62% [at 38.5 µM]
CCC(C)n1cc(C)c2c(C(=O)NCc3c(C)cc(C)[nH]c3=O)cc(-c3ccc(N4CCNCC4)nc3)cc21 (stereo not given),–,1.72%
Cn1nccc1Nc1nccc(-c2ccn([C@H](CO)c3ccc(Cl)c(F)c3)c(=O)c2)n1,–,-10.3%
COc1cc2ncnc(Oc3cccc(NC(=O)Nc4cc(C(C)(C)C(F)(F)F)on4)c3)c2cc1OC,–,-12%
O=[N+]([O-])c1ccc(-[n+]2nc(-c3ccccc3)nn2-c2ccc(I)cc2)cc1,–,-10.2%
O=C(NC(NC(=S)Nc1ccc(F)c([N+](=O)[O-])c1)C(Cl)(Cl)Cl)C(c1ccccc1)c1ccccc1 (stereo not given),–,-0.333% [at 25.3 µM]
Cc1ccc(C(=O)N2CCN(c3ccc([N+](=O)[O-])cc3)CC2)cc1Cl,–,-2.45%
C=C1/C(=C/C=C2\CCC[C@]3(C)[C@@H]([C@H](C)/C=C/C(=O)C4CC4)CC[C@@H]23)C[C@@H](O)C[C@@H]1O,–,0.092%
